PubChem BioAssay (NCI)
This is part of a sample that, as a whole, favours compounds with a hit. Of some 83,000 tested, about 20% had one in any assay.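 Results are percent growth after 48 hours of single-concentration exposure. 100 means growth as in untreated cells, lower positive values show inhibition; negative values down to -100 show cell death.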 Activity calls are given as the source filed them.

Each molecule was assayed on SNB-75 CNS (assay: NCI-60 one-dose screen, 48 h (100 = growth as untreated, 0 = no growth, -100 = all killed)). Settings: 10 µM unless noted.
Description: Growth inhibition of the SNB-75 human tumor cell line is measured as a screen for anti-cancer activity. Cells are grown in 96 well plates and exposed to the test compound for 48 hours. Compounds are tested at a single concentration, which is 10^-5 M for most compounds. The reported endpoint is percent growth (GI% or GIPRCNT), where numbers from 0 - 100% represent growth inhibition, and numbers from -100% - 0 represent cell death. For example, a value of 40 represents 60% growth inhibition. A value of 0 means no net growth occurred over the course of the experiment. A value of -40 indicates 40% of cells at the beginning of the experiment died by the end of the experiment. A value of -100 means all cells are dead at the end of the experiment.
NCI-60 Human Tumor Cell Lines Screen was performed using the standard one-dose NCI protocol, which is described in more detail at https://dtp.cancer.gov/discovery_development/nci-60/default.htm.
Compounds with GIPRCNT values below 10 were considered active. Activity score was based on GIPRCNT using the following formula: […]
Score is 0 for GIPRCNT values of 100 or above, 50 for GIPRCNT values of 0, and 100 for GIPRCNT values of -100.

SMILES	growth
CCN(CC)CCSc1c2ccc(Cl)cc2nc2ccc(OC)cc12	110% (inactive)
C=CCN=C1NC(=O)/C(=C/c2cc(C(C)(C)C)c(O)c(C(C)(C)C)c2)S1	88.8% (inactive)
c1ccc2c(c1)Oc1ccccc1C2C1c2ccccc2Oc2ccccc21	86.2% (inactive)
COc1ccc(S(=O)(=O)Nc2cc(/C=C\c3cc(OC)c(OC)c(OC)c3)cc(OC)c2OC)cc1OC	-4.59% (active)
O=C(Cc1c(F)cccc1Cl)Nc1ccc(S(=O)(=O)Nc2ncccn2)cc1	110% (inactive)
CC1(C)OC2COC3(C(=O)O)OC(C)(C)OC3C2O1 (stereo not given)	87.2% (inactive)
COc1cc(C2C=C(C)N=C3SC(C)=NN32)cc(OC)c1OC (stereo not given)	82.5% (inactive)
COC1=CC(c2ccc[nH]2)=N/C1=C\c1[nH]c(C)c(CCCn2cc(CCCCCCCCC[C@@H]3Cc4cc(O)ccc4C4CC[C@]5(C)[C@@H](O)CC[C@H]5C43)nn2)c1C (stereo not given in full)	88.8% (inactive)
O=C(/C=C/CN1CCOCC1)Nc1cc2c(Nc3cccc(Cl)c3F)ncnc2cc1OCCOC(F)F	63% (inactive)
COc1ccc2c(c1)C=CC(C#N)N2C(=O)c1ccccc1 (stereo not given)	-14.7% (active)
Clc1ccc(/C=C/c2nc(N3CCOCC3)c3nc(Cl)c(Cl)cc3n2)cc1	94.3% (inactive)
COc1ccc(Cn2cc(COc3cc(/C=C/C(=O)c4cc(OC)c(OC)c(OC)c4)ccc3OC)nn2)cc1	59.8% (inactive)
CC(C)(C)c1cc(-c2nc3ccc(N4CCN(CCO)CC4)cc3[nH]2)cc(C(C)(C)C)c1O	67.2% (inactive)
CCCCCC/C=C\CCCCCCCCOc1ccc(CCOP(=O)(O)OCC[N+](C)(C)C)cc1	75.3% (inactive)
O=S(=O)(NCCCNc1nccc(-c2c(-c3ccccc3)nc3sccn23)n1)c1ccc(F)cc1	44% (inactive)
O=C(CNC(=O)c1cccc2ccccc12)Nc1ccccc1Oc1ccccc1	38.9% (inactive)
O=C(Nc1ccc(F)cc1)c1cc([N+](=O)[O-])ccc1O	78.1% (inactive)
Cc1c(C(=O)NCc2ccccc2)[n+](=O)c2cc(F)ccc2n1[O-]	76.7% (inactive)
CCCCOc1nc2c(C)cccc2cc1C1CNC(=O)c2ccccc2N1 (stereo not given)	56.6% (inactive)
C=CCc1cc(Cl)cc2c(OC(C)=O)c(C(C)=O)c(-c3ccccc3)nc12	85.6% (inactive)

SMILES	growth
c1ccc([P+](CCC[P+](c2ccccc2)(c2ccccc2)c2ccccc2)(c2ccccc2)c2ccccc2)cc1	54% (inactive)
O=C(Nc1cc(C(F)(F)F)cc(C(F)(F)F)c1)Nc1ccc(OCc2nnc(-c3ccc(Cl)cc3)o2)c(F)c1	14.8% (inactive)
O=C(Nc1ccc(I)cc1)c1cc([N+](=O)[O-])ccc1O	57% (inactive)
CCOC(=O)/C=C\C(=O)NC(N)=O	99.3% (inactive)
C=CCOc1cccc(/C=C/C(=O)c2sc(Nc3cccnc3)nc2C)c1	2.22% (active)
NC(=O)c1c(NC(=O)c2ccc3c(c2)OCO3)sc2c1CCC(=O)C2	-12.6% (active)
Cc1oc2nc[nH]c(=O)c2c1C(=O)/C=C/c1ccc(Cl)cc1	-11.4% (active)
CC[C@H](C)[C@@H]1NC(=O)[C@H]([C@@H](C)O)NC(=O)C(Cc2ccccc2)NC(=O)[C@@H]2CCCN2C(=O)C(C(C)C)NC(=O)C(Cc2ccccc2)NC(=O)CNC(=O)[C@@H]2CCCN2C1=O (stereo not given in full)	54.3% (inactive)
CC(=O)Nc1ccc2c(c1)/C(=C\C=C/c1ccc([N+](C)(C)C)cc1)c1ccccc1-2	-1.84% (active)
O=C1CCCCN1CCCCC#Cc1ccccc1C#Cc1ccccn1	91.9% (inactive)
Cc1cc2c(C(C)C)c(O)c(O)c(C=NCCCCC(=O)O)c2c(O)c1-c1c(C)cc2c(C(C)C)c(O)c(O)c(C=NCCCCC(=O)O)c2c1O	62.1% (inactive)
Cc1ccc(C2=NN(c3ccc(S(=O)(=O)NC(=O)NCc4ccccc4)cc3)C(c3ccc(N(C)C)cc3)C2)c(C)c1 (stereo not given)	65.1% (inactive)
COc1ccc2c(c1)NC(=O)CN2c1nc(C)nc2ccccc12	41.8% (inactive)
CCC#CC[C@H]1C/C=C2/C(=O)C=C[C@@H]2C/C=C\CCCC(=O)O1	38.7% (inactive)
Nc1nc(-c2ccccc2)cs1	84.3% (inactive)
COC12CC(=O)C(C(C)=O)=C(O)C1(C)c1c(O)c(C)c(O)c(C(C)=O)c1O2 (stereo not given)	83.5% (inactive)
COc1ccc(C(=O)c2cc(OC)c(OC)c(OC)c2)cc1/C=C/C(=O)c1ccc2c(c1)OCO2	28.2% (inactive)
CN(C)C/C=C/C(=O)Nc1cc2c(Nc3ccc(F)c(Cl)c3F)ncnc2cc1OCCOC(F)F	-19.4% (active)
CCn1cc(C2NC(=O)c3cc(F)ccc3N2)c2cccc(Cl)c21 (stereo not given)	-24.9% (active)
CCN(CC)S(=O)(=O)c1ccc2[nH]c(=O)cc(C(=O)Nc3ccc(OC)cc3OC)c2c1	110% (inactive)
